Laboratory results reported in the supplement of paper PMC10849652.
The full data set covers some 7,900 targets. This sample favours those with a hit. About 0.6% of all pairs of compound and target were hits.

Tests used:
Assay in all cases: log2 fold change, soluble protein after heating vs DMSO (PISA); higher = thermal stabilisation; K562 cells, 10 uM, 30 min; active = over 0.2 and 3.5 SD of the protein, either way, in both replicates (recomputed)
[1] = compound: CC1=C(C=C(C=C1)NC(=O)C2=CC(=CC=C2)C(C)(C)C#N)NC3=CC4=C(C=C3)N=CN(C4=O)C
Outline: (§1)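 K562 cells at 2×10^6 cells/mL were treated with 10 μM compound for 30 min. Aliquots were heated for 3 min across 48°C-58°C, pooled, and extracted in PBS with 0.5% NP-40 at 4°C; soluble protein was the supernatant after 21,000xg for 90 min. Soluble protein was quantified by TMTpro 16plex LC-MS/MS with channel sums equalised, and reported as log2 fold change in thermal stability against DMSO controls, with values from duplicates.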

[2] = compound: CC1=C(C=C(C=C1)NC(=O)C2=CC(=CC=C2)N(C)C)NC(=O)C3=CC=C(C=C3)O
Outline: as §1

[3] = compound: CC1=CC=C(C=C1)SC2=C3C=C(SC3=CN=C2)C(=O)N
Outline: as §1

[4] = compound: CC1=NC(=CC=C1)C2=C(N=C(N2)C(C)(C)C)C3=CC4=NC=CN=C4C=C3
Outline: as §1

[5] = compound: CCCCN(Cc1ccc(C(=O)NO)cc1)C(=O)Nc1ccccc1 [Nexturastat A]
Outline: as §1

[6] = compound: CCCS(=O)(=O)Nc1ccc(F)c(C(=O)c2c[nH]c3ncc(-c4ccc(Cl)cc4)cc23)c1F [vemurafenib]
Outline: as §1

[7] = compound: CCCS(=O)(=O)Nc1ccc(F)c(C(=O)c2c[nH]c3ncc(Cl)cc23)c1F
Outline: as §1

[8] = compound: CCCc1cc(C)[nH]c(=O)c1CNC(=O)c1cc(-c2ccnc(N3CCN(C)CC3)c2)cc2c1cnn2C(C)C
Outline: as §1

[9] = compound: CCN(CC)Cc1ccc2cc(COC(=O)Nc3ccc(C(=O)NO)cc3)ccc2c1 [givinostat]
Outline: as §1

[10] = compound: CCN(CCCOc1ccc2c(Nc3cc(CC(=O)Nc4cccc(F)c4)[nH]n3)ncnc2c1)CCOP(=O)(O)O [barasertib]
Outline: as §1

[11] = compound: CC[C@@H]1C(=O)N(C)c2cnc(Nc3ccc(C(=O)NC4CCN(C)CC4)cc3OC)nc2N1C1CCCC1
Outline: as §1

[12] = compound: CC[C@@H]1C(=O)N(C)c2cnc(Nc3ccc(C(=O)N[C@H]4CC[C@H](N5CCN(CC6CC6)CC5)CC4)cc3OC)nc2N1C(C)C [volasertib]
Outline: as §1

[13] = compound: CC[C@H](C)N1C=C(C2=C(C=C(C=C21)C3=CN=C(C=C3)N4CCNCC4)C(=O)NCC5=C(C=C(NC5=O)C)C)C
Outline: as §1

[14] = compound: CC[C@H](C)[C@@H](C(=O)N[C@@H]([C@@H](C)O)C(=O)N[C@@H](CC(C)C)C(=O)[C@]1(CO1)C)NC(=O)[C@H]([C@@H](C)CC)N(C)C(=O)C [epoxomicin]
Outline: as §1

[15] = compound: CCn1c(C(=O)N(C2CC2)C2CC2)cc2c3c(ncn3C)c(Nc3cc(C)n(C)n3)nc21
Outline: as §1

[16] = compound: CCn1cc(-c2ccnc3[nH]c(-c4cccc(CN(C)C)c4)cc23)c(-c2ccc(NC(=O)N(C)C)cc2)n1
Outline: as §1

[17] = compound: CN(C)CC(=O)Nc1ccc2[nH]c(=O)c3ccccc3c2c1
Outline: as §1

[18] = compound: CN(CCOC1=CC=C(C=C1)C[C@H]2C(=O)NC(=O)S2)C3=CC=CC=N3 (racemic) [rosiglitazone]
Outline: as §1

[19] = compound: CN1C2=C(C3=C1C(=O)N(N=C3)CC4=CC(=CC=C4)N)SC(=C2)S(=O)C
Outline: as §1

[20] = compound: CN1CCC(CNc2ccc3ncc(-c4cccc(OC(F)(F)F)c4)n3n2)CC1
Outline: as §1

Measured: log2 fold change

RUFY1 (UniProt Q96T51)
UniProt Q96T51, sequence (Q96T51 whole entry, looked up): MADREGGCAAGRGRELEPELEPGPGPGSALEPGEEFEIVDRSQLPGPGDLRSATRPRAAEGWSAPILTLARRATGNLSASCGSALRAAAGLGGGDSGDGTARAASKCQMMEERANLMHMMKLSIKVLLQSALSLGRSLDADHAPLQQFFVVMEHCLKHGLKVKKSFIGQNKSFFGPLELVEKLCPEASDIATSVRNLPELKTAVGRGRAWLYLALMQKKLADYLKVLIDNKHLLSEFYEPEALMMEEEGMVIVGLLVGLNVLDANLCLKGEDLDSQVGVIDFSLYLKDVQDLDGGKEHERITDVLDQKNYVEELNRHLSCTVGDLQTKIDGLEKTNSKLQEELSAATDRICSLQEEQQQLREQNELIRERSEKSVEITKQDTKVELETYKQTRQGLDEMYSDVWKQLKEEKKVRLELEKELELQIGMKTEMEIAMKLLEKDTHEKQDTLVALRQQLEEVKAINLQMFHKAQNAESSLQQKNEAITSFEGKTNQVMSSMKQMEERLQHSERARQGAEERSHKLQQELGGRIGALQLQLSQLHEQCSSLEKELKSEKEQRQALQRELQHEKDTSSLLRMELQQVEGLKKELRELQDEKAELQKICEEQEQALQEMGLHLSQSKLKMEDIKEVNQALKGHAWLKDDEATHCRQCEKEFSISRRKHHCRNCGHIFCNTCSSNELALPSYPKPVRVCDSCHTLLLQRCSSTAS
inactive: [1] 0.013 | [2] -0.011 | [3] -0.022 | [4] -0.035 | [5] 0.063 | [6] 0.043 | [7] 0.059 | [8] 0.029 | [9] 0.031 | [10] 0.027 | [11] -0.145 | [13] 0.07 | [14] -0.015 | [15] 0.009 | [16] 0.06 | [17] 0.033 | [18] 0.036 | [19] 0.032 | [20] -0.058
active: [12] -0.355

RSRC2 (UniProt Q7L4I2)
UniProt Q7L4I2, sequence (Q7L4I2 whole entry, looked up): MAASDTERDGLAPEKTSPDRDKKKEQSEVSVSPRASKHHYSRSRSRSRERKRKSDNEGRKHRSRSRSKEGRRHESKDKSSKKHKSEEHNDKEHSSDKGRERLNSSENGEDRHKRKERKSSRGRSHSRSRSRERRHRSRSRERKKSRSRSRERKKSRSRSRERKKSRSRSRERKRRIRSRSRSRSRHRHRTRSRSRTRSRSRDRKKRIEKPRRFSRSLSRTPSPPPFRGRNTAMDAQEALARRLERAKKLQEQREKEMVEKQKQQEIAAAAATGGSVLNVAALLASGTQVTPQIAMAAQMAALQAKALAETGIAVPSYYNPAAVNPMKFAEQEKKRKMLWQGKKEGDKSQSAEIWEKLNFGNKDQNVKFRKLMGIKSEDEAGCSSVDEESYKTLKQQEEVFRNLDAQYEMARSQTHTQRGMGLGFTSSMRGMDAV
inactive: [1] -0.048 | [2] 0.04 | [3] -0.058 | [4] 0 | [5] 0.015 | [6] 0.007 | [7] 0.003 | [8] -0.063 | [9] -0.013 | [10] 0.01 | [11] 0.003 | [12] -0.032 | [13] -0.022 | [14] 0.031 | [15] 0.006 | [16] -0.043 | [17] 0.007 | [18] 0.008 | [19] -0.028 | [20] -0.025

RAP1GDS1 isoform 5 (UniProt P52306)
UniProt P52306, sequence (P52306 whole entry, looked up): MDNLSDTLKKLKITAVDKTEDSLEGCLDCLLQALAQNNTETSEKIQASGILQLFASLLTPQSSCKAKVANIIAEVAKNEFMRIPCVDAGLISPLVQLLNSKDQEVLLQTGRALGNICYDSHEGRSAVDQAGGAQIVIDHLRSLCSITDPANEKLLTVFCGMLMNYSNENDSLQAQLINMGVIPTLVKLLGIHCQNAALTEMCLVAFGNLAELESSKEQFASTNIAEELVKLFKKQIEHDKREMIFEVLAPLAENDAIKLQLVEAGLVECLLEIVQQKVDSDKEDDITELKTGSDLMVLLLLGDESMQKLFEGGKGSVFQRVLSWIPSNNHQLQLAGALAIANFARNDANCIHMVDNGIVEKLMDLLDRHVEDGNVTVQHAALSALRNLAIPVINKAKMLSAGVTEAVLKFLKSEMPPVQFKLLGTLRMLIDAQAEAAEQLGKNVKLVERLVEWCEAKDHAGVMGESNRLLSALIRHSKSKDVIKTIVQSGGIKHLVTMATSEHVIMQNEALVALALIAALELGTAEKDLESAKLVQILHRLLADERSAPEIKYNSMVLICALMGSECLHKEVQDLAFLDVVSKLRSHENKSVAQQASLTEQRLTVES
inactive: [1] -0.04 | [2] -0.035 | [3] 0.073 | [4] 0.042 | [5] -0.023 | [6] -0.014 | [7] 0.174 | [8] 0.016 | [9] 0.047 | [10] 0.019 | [11] -0.018 | [12] -0.27 | [13] 0.077 | [14] 0 | [15] 0.01 | [16] -0.008 | [17] -0.017 | [18] 0.072 | [19] -0.012 | [20] -0.002

SCAF11 (UniProt Q99590)
inactive: [1] -0.089 | [2] 0.154 | [3] -0.079 | [4] -0.275 | [5] 0.003 | [6] -0.158 | [7] -0.031 | [8] 0.035 | [9] -0.034 | [10] 0.165 | [11] 0.145 | [12] 0.153 | [13] -0.092 | [14] -0.074 | [15] -0.007 | [16] 0.176 | [17] -0.142 | [18] -0.04 | [19] 0.148 | [20] 0.25

SDCBP (UniProt O00560)
inactive: [1] 0.007 | [2] 0.021 | [3] 0.009 | [4] 0.025 | [5] 0.001 | [6] 0.051 | [7] 0.041 | [8] -0.176 | [9] -0.027 | [10] -0.039 | [11] -0.223 | [12] -0.249 | [13] 0.01 | [14] -0.043 | [15] 0.059 | [16] -0.01 | [17] -0.061 | [18] -0.008 | [19] 0.045 | [20] -0.229

RBM33 (UniProt Q96EV2)
UniProt Q96EV2, sequence (Q96EV2 whole entry, looked up): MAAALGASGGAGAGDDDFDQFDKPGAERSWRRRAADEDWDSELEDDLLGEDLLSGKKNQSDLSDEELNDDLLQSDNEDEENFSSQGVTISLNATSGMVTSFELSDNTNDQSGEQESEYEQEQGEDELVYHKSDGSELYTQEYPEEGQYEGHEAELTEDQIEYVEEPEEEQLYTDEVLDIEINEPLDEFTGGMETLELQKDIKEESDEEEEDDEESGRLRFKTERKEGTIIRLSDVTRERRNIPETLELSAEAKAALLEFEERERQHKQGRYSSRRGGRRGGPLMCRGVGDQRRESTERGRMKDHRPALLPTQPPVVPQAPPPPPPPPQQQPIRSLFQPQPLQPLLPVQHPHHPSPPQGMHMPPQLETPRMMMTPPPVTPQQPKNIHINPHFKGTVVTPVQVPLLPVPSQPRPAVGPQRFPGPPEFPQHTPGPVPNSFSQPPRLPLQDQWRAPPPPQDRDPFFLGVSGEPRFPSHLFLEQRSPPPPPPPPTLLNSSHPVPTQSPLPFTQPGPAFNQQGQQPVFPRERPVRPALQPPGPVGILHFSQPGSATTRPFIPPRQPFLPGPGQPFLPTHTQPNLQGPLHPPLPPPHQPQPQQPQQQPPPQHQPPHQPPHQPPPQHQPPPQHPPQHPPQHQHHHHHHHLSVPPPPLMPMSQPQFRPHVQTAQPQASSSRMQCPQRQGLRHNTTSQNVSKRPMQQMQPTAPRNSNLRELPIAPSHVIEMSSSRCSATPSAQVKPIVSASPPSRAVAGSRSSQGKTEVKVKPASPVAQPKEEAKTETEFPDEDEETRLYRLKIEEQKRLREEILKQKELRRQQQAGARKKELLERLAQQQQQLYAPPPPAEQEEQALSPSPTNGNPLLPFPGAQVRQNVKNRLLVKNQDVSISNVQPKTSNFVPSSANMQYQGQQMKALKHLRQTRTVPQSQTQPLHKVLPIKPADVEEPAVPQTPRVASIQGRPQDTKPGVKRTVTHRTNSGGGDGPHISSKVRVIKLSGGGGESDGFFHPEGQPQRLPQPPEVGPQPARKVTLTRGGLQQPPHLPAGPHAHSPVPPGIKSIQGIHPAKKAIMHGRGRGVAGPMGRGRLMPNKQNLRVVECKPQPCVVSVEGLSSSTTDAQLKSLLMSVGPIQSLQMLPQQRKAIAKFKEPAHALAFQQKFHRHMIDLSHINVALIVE
inactive: [1] -0.024 | [2] -0.001 | [3] -0.014 | [4] 0.014 | [5] 0.021 | [6] -0.019 | [7] 0.022 | [8] 0.022 | [9] 0.077 | [10] 0.037 | [11] -0.101 | [12] -0.105 | [13] 0.035 | [14] 0.022 | [15] 0.012 | [16] -0.005 | [17] -0.025 | [18] -0.024 | [19] 0.023 | [20] 0.004

SETD3 (UniProt Q86TU7)
UniProt Q86TU7, sequence (Q86TU7 whole entry, looked up): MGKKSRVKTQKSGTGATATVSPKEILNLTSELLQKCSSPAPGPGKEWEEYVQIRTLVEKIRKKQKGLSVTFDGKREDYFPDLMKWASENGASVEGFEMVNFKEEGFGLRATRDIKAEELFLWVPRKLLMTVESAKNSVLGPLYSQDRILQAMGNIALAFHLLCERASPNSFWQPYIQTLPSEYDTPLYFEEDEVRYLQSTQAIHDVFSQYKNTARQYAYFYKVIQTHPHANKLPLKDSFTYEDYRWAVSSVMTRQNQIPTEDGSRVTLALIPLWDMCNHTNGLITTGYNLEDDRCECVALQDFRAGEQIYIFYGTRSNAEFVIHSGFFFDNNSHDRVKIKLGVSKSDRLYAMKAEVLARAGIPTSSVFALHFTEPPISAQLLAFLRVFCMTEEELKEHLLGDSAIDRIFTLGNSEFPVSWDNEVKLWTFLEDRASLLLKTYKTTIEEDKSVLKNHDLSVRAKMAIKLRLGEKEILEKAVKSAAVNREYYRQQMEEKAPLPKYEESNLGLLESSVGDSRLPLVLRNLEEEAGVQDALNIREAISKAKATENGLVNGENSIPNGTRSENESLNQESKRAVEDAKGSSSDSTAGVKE
inactive: [1] -0.008 | [2] 0.029 | [3] -0.01 | [4] 0.046 | [5] -0.024 | [6] 0.035 | [7] -0.01 | [8] 0.034 | [9] -0.037 | [10] 0.026 | [11] -0.017 | [12] -0.018 | [13] 0.055 | [14] -0.024 | [15] -0.004 | [16] -0.002 | [17] -0.02 | [18] 0.015 | [19] -0.056 | [20] 0.06

RRAS2 isoform 4 (UniProt P62070)
UniProt P62070, sequence (P62070 whole entry, looked up): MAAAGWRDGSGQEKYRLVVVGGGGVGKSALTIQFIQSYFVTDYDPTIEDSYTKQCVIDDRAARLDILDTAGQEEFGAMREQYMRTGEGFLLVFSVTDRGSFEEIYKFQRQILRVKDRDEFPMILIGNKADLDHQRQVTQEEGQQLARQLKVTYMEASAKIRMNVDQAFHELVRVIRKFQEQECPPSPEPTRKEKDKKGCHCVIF
inactive: [1] -0.016 | [2] -0.02 | [3] -0.009 | [4] -0.021 | [5] -0.015 | [6] 0.011 | [7] -0.037 | [8] -0.034 | [9] -0.017 | [10] -0.049 | [11] 0.061 | [12] 0.124 | [13] -0.048 | [14] 0.063 | [15] 0.004 | [16] 0.014 | [17] -0.013 | [18] 0.019 | [19] -0.064
active: [20] 0.207

SLC18B1 (UniProt Q6NT16)
UniProt Q6NT16, sequence (Q6NT16 whole entry, looked up): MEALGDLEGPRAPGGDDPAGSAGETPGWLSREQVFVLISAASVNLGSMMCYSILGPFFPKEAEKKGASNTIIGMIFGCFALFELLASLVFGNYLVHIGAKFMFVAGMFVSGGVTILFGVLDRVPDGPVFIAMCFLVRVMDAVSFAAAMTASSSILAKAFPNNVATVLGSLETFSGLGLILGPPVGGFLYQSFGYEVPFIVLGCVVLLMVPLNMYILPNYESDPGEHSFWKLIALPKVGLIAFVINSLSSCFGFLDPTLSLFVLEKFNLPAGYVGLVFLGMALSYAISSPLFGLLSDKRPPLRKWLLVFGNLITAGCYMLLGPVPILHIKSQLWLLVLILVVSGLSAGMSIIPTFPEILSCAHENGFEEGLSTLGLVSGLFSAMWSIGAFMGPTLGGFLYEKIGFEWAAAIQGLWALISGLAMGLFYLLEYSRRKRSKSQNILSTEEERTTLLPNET
inactive: [1] -0.016 | [2] -0.194 | [3] -0.07 | [4] -0.111 | [5] 0.034 | [6] 0.069 | [7] 0.005 | [8] -0.044 | [9] -0.02 | [10] 0.084 | [11] 0.031 | [12] -0.114 | [13] -0.034 | [14] 0.022 | [15] 0.068 | [16] -0.005 | [17] -0.134 | [18] -0.044 | [19] -0.035
active: [20] -0.592

RGS10 (UniProt O43665)
active: [12] -0.205
inactive: [1] -0.012 | [2] -0.02 | [3] -0.02 | [4] -0.041 | [5] -0.012 | [6] 0.048 | [7] 0.034 | [8] 0.02 | [9] 0.026 | [10] 0.016 | [11] -0.097 | [13] -0.043 | [14] 0.101 | [15] -0.025 | [16] 0.011 | [17] 0.078 | [18] 0.011 | [19] -0.111 | [20] -0.016

SEPTIN5 (UniProt Q99719)
UniProt Q99719, sequence (Q99719 whole entry, looked up): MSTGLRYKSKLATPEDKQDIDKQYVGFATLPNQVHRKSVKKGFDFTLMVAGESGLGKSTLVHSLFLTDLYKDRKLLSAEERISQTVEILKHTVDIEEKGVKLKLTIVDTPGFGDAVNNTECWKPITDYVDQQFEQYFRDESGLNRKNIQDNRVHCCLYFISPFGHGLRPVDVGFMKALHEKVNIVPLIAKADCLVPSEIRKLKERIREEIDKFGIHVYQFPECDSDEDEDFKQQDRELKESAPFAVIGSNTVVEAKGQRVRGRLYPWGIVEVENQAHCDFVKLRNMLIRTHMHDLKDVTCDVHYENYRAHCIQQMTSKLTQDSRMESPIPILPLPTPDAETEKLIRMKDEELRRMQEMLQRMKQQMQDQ
inactive: [1] 0.026 | [2] 0 | [3] 0.007 | [4] 0.003 | [5] -0.06 | [6] -0.015 | [7] -0.015 | [8] 0.104 | [9] -0.006 | [10] -0.013 | [11] 0.03 | [12] 0.047 | [13] -0.003 | [14] -0.025 | [15] 0.016 | [16] -0.052 | [17] -0.019 | [18] 0.032 | [19] -0.09 | [20] -0.009

SELENOH (UniProt Q8IZQ5)
UniProt Q8IZQ5, sequence (Q8IZQ5 whole entry, looked up): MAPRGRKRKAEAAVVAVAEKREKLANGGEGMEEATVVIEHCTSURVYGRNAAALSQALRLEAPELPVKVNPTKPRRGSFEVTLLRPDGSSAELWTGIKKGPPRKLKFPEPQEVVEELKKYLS
inactive: [1] 0.09 | [2] -0.011 | [3] 0.023 | [4] -0.035 | [5] 0.089 | [6] 0.042 | [7] 0.007 | [8] 0.075 | [9] 0.024 | [10] -0.031 | [11] 0.001 | [12] 0.01 | [13] -0.05 | [14] 0.058 | [15] 0.024 | [16] -0.051 | [17] 0.041 | [18] -0.002 | [19] 0.084 | [20] 0.065

RHOA (UniProt P61586)
inactive: [1] 0.015 | [2] -0.073 | [3] 0.047 | [4] 0.061 | [5] 0.039 | [6] -0.042 | [7] 0.074 | [8] 0.145 | [9] -0.032 | [10] 0.026 | [11] -0.098 | [12] 0.134 | [13] 0.065 | [14] 0.049 | [15] 0.024 | [16] 0.071 | [17] -0.025 | [18] -0.057 | [19] -0.037 | [20] 0.01

RNASEH2A (UniProt O75792)
UniProt O75792, sequence (O75792 whole entry, looked up): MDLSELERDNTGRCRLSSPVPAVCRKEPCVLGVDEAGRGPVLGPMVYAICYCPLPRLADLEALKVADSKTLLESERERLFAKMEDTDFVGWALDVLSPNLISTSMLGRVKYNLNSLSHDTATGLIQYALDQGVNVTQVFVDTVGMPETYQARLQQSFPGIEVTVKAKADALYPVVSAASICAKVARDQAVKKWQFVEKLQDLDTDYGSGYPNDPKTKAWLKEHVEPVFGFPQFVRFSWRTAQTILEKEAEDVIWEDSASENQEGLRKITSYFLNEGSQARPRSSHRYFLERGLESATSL
inactive: [1] -0.023 | [2] -0.018 | [3] 0.022 | [4] 0.046 | [5] 0.142 | [6] -0.102 | [7] -0.024 | [8] -0.063 | [9] 0.046 | [10] 0.039 | [11] -0.062 | [12] -0.075 | [13] 0.068 | [14] 0.061 | [15] -0.002 | [16] -0.061 | [17] -0.118 | [18] 0.013 | [19] -0.019
active: [20] -0.394

RSRC1 (UniProt Q96IZ7)
inactive: [1] 0.041 | [2] 0.013 | [3] 0.006 | [4] 0.056 | [5] 0.02 | [6] -0.046 | [7] 0.004 | [8] -0.026 | [9] 0.019 | [10] -0.031 | [11] 0.01 | [12] 0.056 | [13] -0.041 | [14] 0.083 | [15] 0.022 | [16] -0.021 | [17] -0.005 | [18] 0.002 | [19] -0.01 | [20] -0.062

SEC23IP (UniProt Q9Y6Y8)
inactive: [1] 0.016 | [2] 0.041 | [3] 0.041 | [4] 0.012 | [5] 0.022 | [6] 0.051 | [7] 0.056 | [8] 0.024 | [9] 0.047 | [10] 0.016 | [11] -0.069 | [12] -0.005 | [13] 0.032 | [14] -0.009 | [15] -0.101 | [16] -0.057 | [17] 0.012 | [18] 0.289 | [19] -0.008 | [20] -0.133
